According to PubChem BioAssay (NCATS):
Activity calls are given as the source filed them. No rule for the calls is given here.

Assay: Immunotoxin (HA22) sensitization/mitigation study. Vehicle arm (PBS) (AID 1159510)
Settings: cancer cells viability with PBS vehicle (HA22 study); series mostly up to 46.1 µM
Potency is read from the fitted curve at half-maximal effect.

Compound	Potency
COC[C@H]1OC(=O)c2coc3c2[C@@]1(C)C1=C(C3=O)C2CCC(=O)[C@@]2(C)C[C@H]1OC(C)=O (some centres not stated)	5.9 µM (active)
C[C@]12CCC(=O)C(O)=C1CC[C@@H]1[C@@H]2CC[C@]2(C)C(=O)CC[C@@H]12	inactive
C[C@@H]1[C@@H](C(=O)C[C@H]2O[C@@H]3O[C@]4(C)CC[C@@H]5[C@H](C)CC[C@@H]([C@H]2C)[C@@]35OO4)O[C@@H]2O[C@]3(C)CC[C@H]4[C@H](C)CC[C@@H]1[C@@]24OO3	0.0264 µM (active)
COc1ccc(C(=O)c2c(C)n(CCN3CCOCC3)c3ccccc23)cc1	20.9 µM (active)
Cc1sc2c(c1C)C(c1ccc(Cl)cc1)=N[C@@H](CC(=O)OC(C)(C)C)c1nnc(C)n1-2	0.0743 µM (active)
Cn1cc(C2=C(c3cn(C4CCN(Cc5ccccn5)CC4)c4ccccc34)C(=O)NC2=O)c2ccccc21	4.18 µM (active)
O=C(O)C(=O)c1cn(Cc2ccccc2)c2ccc(-c3ccc(OC(F)(F)F)cc3)cc12	23.5 µM (active)
